Compound activity: PubChem BioAssay, several laboratories
Mdm2-MdmX inh = human Mdm2/MdmX binding inhibition; actives 3% (n = 330,000); O15151+Q00987; inhibition, % at 8 µM; AID 485346; SaOS-2 split-luciferase Mdm2/MdmX complementation, luminescence;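 active = inhibition of at least 50% at 8 µM in the primary screen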
Target sequence (O15151 whole entry, looked up): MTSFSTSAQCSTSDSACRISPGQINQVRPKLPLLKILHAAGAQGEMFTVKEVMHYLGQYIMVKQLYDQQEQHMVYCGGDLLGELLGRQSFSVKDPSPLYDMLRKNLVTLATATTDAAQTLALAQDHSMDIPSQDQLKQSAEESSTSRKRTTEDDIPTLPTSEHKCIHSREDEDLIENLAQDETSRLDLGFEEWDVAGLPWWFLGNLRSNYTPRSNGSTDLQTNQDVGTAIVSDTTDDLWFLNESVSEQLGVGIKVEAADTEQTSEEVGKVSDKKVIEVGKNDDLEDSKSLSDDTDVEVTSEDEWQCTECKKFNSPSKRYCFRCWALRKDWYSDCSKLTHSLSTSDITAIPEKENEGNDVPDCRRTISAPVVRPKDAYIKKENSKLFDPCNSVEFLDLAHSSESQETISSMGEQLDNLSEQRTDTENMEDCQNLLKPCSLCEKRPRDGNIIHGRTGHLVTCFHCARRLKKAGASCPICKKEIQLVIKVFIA
Target sequence (Q00987 whole entry, looked up): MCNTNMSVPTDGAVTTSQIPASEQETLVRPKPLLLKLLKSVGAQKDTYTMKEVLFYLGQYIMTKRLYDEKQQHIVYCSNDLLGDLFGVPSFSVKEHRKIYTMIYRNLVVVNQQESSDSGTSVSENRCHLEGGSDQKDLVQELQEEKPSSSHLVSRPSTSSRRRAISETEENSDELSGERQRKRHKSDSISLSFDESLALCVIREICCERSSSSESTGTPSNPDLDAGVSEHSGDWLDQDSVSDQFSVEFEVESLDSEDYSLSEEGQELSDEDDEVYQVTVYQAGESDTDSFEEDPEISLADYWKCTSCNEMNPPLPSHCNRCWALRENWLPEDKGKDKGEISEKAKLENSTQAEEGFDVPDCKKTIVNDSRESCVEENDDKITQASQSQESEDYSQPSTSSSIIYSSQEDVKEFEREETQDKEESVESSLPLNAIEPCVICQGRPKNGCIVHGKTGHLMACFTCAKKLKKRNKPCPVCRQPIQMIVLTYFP
Jurkat NFkB inh = lowers PMA/ionomycin-induced NF-kB signal in Jurkat cells; actives 0.53% (n = 330,000); PMA/ionomycin-induced NF-kB luciferase reporter, luminescence; inhibition, % at 4 µM; in the data active = inhibition above about 50%
Bfl-1 A1 inh = inhibitors of the anti-apoptotic protein A1, read as caspase activation; MEF A1-2A-BIM cells, Caspase-Glo 3/7 luminescence, 3 h; percent of clofoctol response, vehicle zero; caspase activation, % (no concentration beside the values); actives 0.066% (n = 330,000); AID 2462;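 active = over half of replicate activation scores above 10%, or exactly half above 10 with the replicate mean above 10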
NTR1 ag = activates human neurotensin receptor 1 | P30989 | activation, % at 20 µM | actives 0.17% (n = 330,000) | NTR1-U2OS beta-arrestin-GFP spot imaging, agonist mode;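 active = activation at or above 40% of the spot to cytoplasm intensity ratio, with at least 20 cells analyzed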;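 note: 0% = DMSO without peptide and 100% = 100 nM NTR1 peptide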
697 NFkB inh = lowers PMA/ionomycin-induced NF-kB signal in 697 B cells. actives 0.33% (n = 330,000). 697 B-cell NF-kB luciferase reporter, 16 h. inhibition, % at 4 µM. AID 435022; in the data active = inhibition above about 35%
Beta apoptosis = beta cell apoptosis inhibition. actives 0.8% (n = 300,000). INS-1E cytokine-induced death, ATP luminescence, 48 h; percent of positive-control rescue, neutral wells zero. protection from apoptosis, % (concentration not given with the values);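 active = Every replicate reaches about 75%, or at least half do and their mean reaches it too, limit read from the data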;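 note: 0% = cytokine-treated negative control wells and 100% = positive control rescue; higher means more ATP so stronger rescue from cytokine killing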
Jurkat NFkB conf = inhibitors of the PMA/ionomycin-induced NF-kB reporter in Jurkat cells, retest; shares compounds with Jurkat NFkB inh; Jurkat NF-kB luciferase, 16 h; inhibition, % at 4 µM; actives 27% (n = 2,700); AID 435020;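 active = inhibition reaching about 45% at 4 µM in either replicate, limit read from the data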;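 note: plate controls were PMA/ionomycin stimulated DMSO wells for no effect and unstimulated DMSO wells for full effect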
The depositor's hits bear a star; / = no result given. A selection: hits, their analogues and other compounds. The true share with any hit is near 3.8%.

SMILES | Mdm2-MdmX inh | Jurkat NFkB inh | Bfl-1 A1 inh | NTR1 ag | 697 NFkB inh | Beta apoptosis | Jurkat NFkB conf
Cc1cccc(NC(=S)N/N=C/c2cccc(O)c2)c1C | 42.6 | 62.1* | 0.0 | 4.4 | -46.0 | 2.1 | 7.9
O=C1Nc2ccc(Cl)cc2C(C#CC2CC2)(C(F)(F)F)O1 (stereo not given) | 7.0 | 2.1 | -0.2 | 2.5 | 5.7 | 5.4 | /
COCCCN1CCN(C2Cc3ccccc3Sc3ccc(Cl)cc32)CC1 (stereo not given) | 43.2 | -4.5 | 0.3 | 12.6 | -14.1 | 1.9 | /
COc1ccc(C2=CC(c3ccc(F)cc3)n3nnnc3N2)cc1 (stereo not given) | 3.5 | -11.2 | -0.1 | 0.6 | -9.5 | -1.6 | /
CCc1cccc(OCC(=O)Nc2ccc(C)c(S(=O)(=O)N3CCCCCC3)c2)c1 | 27.3 | 4.4 | 0.1 | -0.7 | -27.8 | -9.6 | /
CCc1nc(SCc2ccccc2C)n[nH]1 | 10.7 | 0.9 | -0.1 | 0.3 | -34.6 | -0.2 | /
Cc1nc(-c2ccc(NC(=O)c3ccco3)cc2)cs1 | 30.9 | 52.1* | -6.9 | 0.1 | -162.3 | 17.7 | 36.8
CCN(CC)C(=O)c1ccc2nc3ccccc3nc2c1 | -8.1 | -10.3 | 0.2 | -2.0 | -10.5 | -10.5 | /
CC(C)(c1cc(Br)c(O)c(Br)c1)c1cc(Br)c(O)c(Br)c1 | 33.1 | -0.8 | 0.0 | 6.3 | 21.7 | 9.1 | /
Cc1ccc(C(=O)CCNc2ccc(F)c(Cl)c2)o1 | 11.4 | 72.7* | -1.2 | -0.4 | -26.5 | -5.9 | -0.8
O=C(Nc1nc2ccsc2c(=O)s1)c1ccc(Cl)cc1 | -46.0 | -198.9 | -7.8 | 0.8 | -143.5 | -3.5 | -108.5
COc1ccc(-c2ccc(NS(=O)(=O)c3cc([N+](=O)[O-])c(C)c([N+](=O)[O-])c3)cc2)nn1 | -14.8 | -3.8 | 4.7 | 0.5 | -6.5 | 1.7 | /
CN(C)c1cc[n+](CC(=O)Nc2ccc(Oc3ccccc3)cc2)cc1 | 45.0 | 85.0* | 0.2 | 0.0 | -13.8 | 90.8* | 36.0
O=C(NCc1ccco1)C1CC(c2ccc(C(F)(F)F)cc2)=NO1 (stereo not given) | 12.9 | 50.2* | 0.1 | -0.1 | 1.1 | 2.4 | 19.4
CC(=O)Nc1ccc(OCC(=O)N2CCC(Cc3ccccc3)CC2)cc1 | -1.8 | 9.5 | -0.2 | -0.6 | -1.5 | 9.3 | /
COc1ccc([C@H]2/C=C\CN(C(=O)C3CC3)[C@@H](C)C(=O)N2Cc2ccc(F)cc2)cc1 | 6.6 | 18.8 | 1.2 | -0.5 | 11.2 | -4.1 | /
Cc1ccc(NC(=O)c2cnc(SCC(=O)c3ccccc3)n(C)c2=O)cc1 | 38.4 | -34.1 | 0.9 | 6.7 | -51.9 | / | /
O=C(c1ccccc1)c1cnc(-c2ccc(Cl)cc2)s1 | -117.7 | -214.4 | -0.3 | 0.8 | -211.8 | 3.0 | -91.9
O=C(Cc1ccccc1)NCc1ccc(-n2cccc2)cc1 | 46.4 | 53.9* | 1.0 | -1.5 | -36.4 | 1.5 | 13.8
CCOC(=O)CSc1nc2cc(OC)ccc2cc1C#N | -115.6 | -206.7 | -0.5 | 0.6 | -190.3 | -2.3 | -88.2
COc1cc(C(=O)N/N=C(\C)c2ccc3c(c2)OCO3)cc(OC)c1OC | 49.9 | 52.3* | -0.4 | 1.3 | -25.9 | -1.3 | 2.0
CCn1c(SCC(=O)Nc2sccc2C(N)=O)nnc1C1CC1 | -16.9 | 12.9 | / | -1.2 | 12.9 | / | /
Cc1ccc(-n2nnc(-c3cccnc3Cl)n2)cc1 | -152.9 | -172.7 | -7.6 | -0.1 | -227.5 | -5.1 | -86.2
CCOc1ccc(/C=N/NC(=S)NC2CC3CC2C2C=CCC32)cc1 (stereo not given) | 10.9 | 4.0 | 0.4 | 7.1 | 8.5 | 1.1 | /
CCc1ccc(/C=N/NC(=O)c2cc(C3CC3)nc3ccccc23)s1 | 40.8 | 58.3* | 0.1 | 1.0 | -22.8 | 4.5 | 33.0
COc1ccc(-c2nc3c(Br)c(N)c(Br)cc3o2)cc1 | -77.5 | -181.0 | 0.7 | 2.0 | -145.3 | / | -112.8
